Experimental data as given in article PMC4336329 (PLoS ONE, 2015).
Hit rate of the full screen: of about 310,000 compounds, about 14,000 (4.5%) showed an effect of 50% or more. The effect is printed as a negative number. What follows is part of a selection rich in strong results, with near analogues and random picks from the rest.

Biological target: human ether-à-go-go-related gene (hERG) potassium channel (human, UniProt Q12809)
Assay: primary screen, population patch clamp on CHO cells stably expressing hERG; higher = less effect of the substance
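Also: peak tail current of the secondary pulse compared with the same well before compound.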

human ether-à-go-go-related gene (hERG) potassium channel, sequence (Q12809 whole entry, looked up): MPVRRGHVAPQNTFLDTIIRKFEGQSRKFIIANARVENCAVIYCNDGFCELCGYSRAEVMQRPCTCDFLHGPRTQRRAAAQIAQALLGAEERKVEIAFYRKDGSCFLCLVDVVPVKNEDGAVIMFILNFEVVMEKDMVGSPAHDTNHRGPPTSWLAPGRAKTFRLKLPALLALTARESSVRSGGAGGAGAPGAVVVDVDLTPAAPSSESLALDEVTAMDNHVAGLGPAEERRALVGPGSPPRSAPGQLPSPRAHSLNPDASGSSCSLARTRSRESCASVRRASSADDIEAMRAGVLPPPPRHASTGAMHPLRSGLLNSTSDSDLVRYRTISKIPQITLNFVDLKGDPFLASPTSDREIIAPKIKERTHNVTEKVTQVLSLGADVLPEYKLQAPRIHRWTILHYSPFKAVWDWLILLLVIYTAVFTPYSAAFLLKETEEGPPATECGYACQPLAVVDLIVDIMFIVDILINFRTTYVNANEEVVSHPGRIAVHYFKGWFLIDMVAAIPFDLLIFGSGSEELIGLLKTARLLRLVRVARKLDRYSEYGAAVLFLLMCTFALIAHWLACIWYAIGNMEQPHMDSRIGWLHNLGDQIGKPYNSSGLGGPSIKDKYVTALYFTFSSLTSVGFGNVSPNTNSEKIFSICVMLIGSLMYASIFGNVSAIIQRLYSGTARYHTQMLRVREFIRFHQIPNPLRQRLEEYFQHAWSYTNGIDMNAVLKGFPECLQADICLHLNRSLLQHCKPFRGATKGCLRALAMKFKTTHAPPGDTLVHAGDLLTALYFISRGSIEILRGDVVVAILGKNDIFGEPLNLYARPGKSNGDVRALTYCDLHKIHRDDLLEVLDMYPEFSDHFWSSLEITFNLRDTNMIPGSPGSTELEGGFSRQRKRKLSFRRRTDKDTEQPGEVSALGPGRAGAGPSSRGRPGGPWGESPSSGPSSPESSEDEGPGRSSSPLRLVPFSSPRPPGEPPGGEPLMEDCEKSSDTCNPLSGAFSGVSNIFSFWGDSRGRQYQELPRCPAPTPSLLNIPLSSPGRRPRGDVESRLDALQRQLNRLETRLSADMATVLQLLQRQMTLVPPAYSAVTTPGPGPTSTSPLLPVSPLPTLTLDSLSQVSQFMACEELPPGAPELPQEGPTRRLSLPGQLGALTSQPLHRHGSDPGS

SMILES	hERG current change (%, negative = inhibition) at 10uM [%]
COc1cc(/C=N/NC(=O)C(=O)NCC2CCCO2)cc(Cl)c1O (stereo not drawn)	31.8
CC#CP(=O)(OCC)C(O)(c1ccccc1)C(F)(F)F (stereo not drawn)	-3.29
Cc1cccc(OC(C)C(=O)N(Cc2cccs2)C2CCS(=O)(=O)C2)c1C (stereo not drawn)	-14.8
COc1ccc(CNS(=O)(=O)c2ccc(S(=O)(=O)N3CCCCC3)cc2)cc1	7.34
Cc1cccc(NC(=O)CSc2nc3nc(C)cc(C)n3n2)c1	-32.6
CC(=O)c1ccc(OCCOc2ccc(C#N)cc2)cc1	-49.4
O=C(CCl)NNc1nc(-c2ccccc2)c2cc(Cl)ccc2n1	1.46
COC(=O)Cn1c(=O)c(=O)n(CC(=O)OC)c2ccccc21	22.7
Cn1c(C(=O)N2CCC(C(=O)N3CCN(Cc4ccc5c(c4)OCO5)CC3)CC2)cc2sccc21	-60.6
Cc1ccc(NC(=S)N2CCN(C(=O)C3CCCO3)CC2)cc1 (stereo not drawn)	17.8
N/C(Cc1ccc([N+](=O)[O-])cc1)=N\OC(=O)c1cccc(Br)c1	-58
O=C(CSc1nc2ccccc2[nH]1)N1CCN(c2ccccc2)CC1	-0.235
CCCn1c(=O)n(C)c(=O)c2c(SCC(=O)NC34CC5CC(CC(C5)C3)C4)nc(CC(C)C)nc21	8.5
CC(=O)c1cc(F)c(N2CCN(c3ccc([N+](=O)[O-])cc3F)CC2)cc1C	-12.3
COC(=O)c1ccccc1N/C=C/C(=O)c1ccc(Br)cc1	16.1
C(=N\N(c1ccccc1)c1ccccc1)/c1ccc2c(c1)OCO2	4.28
Cc1c(Br)c([N+](=O)[O-])nn1CCCC(=O)NC(C)c1ccccc1 (stereo not drawn)	-16.2
COc1ccc(OC)c(CN2CCN(CC(=O)Nc3ccccc3C(=O)NC3CC3)CC2)c1	-82.5
O=C1COc2ccc(S(=O)(=O)CCC(=O)NC3CCCCC3)cc2N1	11.8
CC(Oc1ccc(F)cc1)C(=O)Nc1cc(S(=O)(=O)N2CCOCC2)ccc1N1CCCC1 (stereo not drawn)	13.7
O=C(c1cccs1)N(Cc1cccc(F)c1)C1CCS(=O)(=O)C1 (stereo not drawn)	-14.9

SMILES	hERG current change (%, negative = inhibition) at 10uM [%]
O=C(O)CCc1ccc(-c2cccs2)n1NC(=O)c1cccs1	22.3
Cn1c(=O)c2c(nc(CN3CCOCC3)n2CCc2ccccc2)n(C)c1=O	7.53
COc1cc(/C=N/Nc2ncc(C(F)(F)F)cc2Cl)cc(OC)c1O	-64.8
COC(=O)c1[nH]c2ccccc2c1NC(=O)CN1CCC(C(N)=O)(N2CCCCC2)CC1	-35.1
C[n+]1c(-c2ccccc2)sc2ccccc21.[O-][Cl+3]([O-])([O-])[O-]	23.1
O=C(NCCS(=O)(=O)N1CCN(c2ccccc2F)CC1)c1ccc(Br)cc1	4.45
CCOC(=O)CSCC(=O)Nc1cc(C)ccc1C	0.851
CN(C)/C=C1\C(=O)NN=C1C(F)(F)F	4.44
CC(C)(C)c1ccc(C(=O)N2CCCN(c3ccc([N+](=O)[O-])cn3)CC2)cc1	-72.3
COc1ccc(-c2nn(CCC#N)cc2C(=O)Nc2ccccc2)cc1OC	-6.03
Cc1ccc(C(C)C)c(OCCCN2C(=O)NC(C)(C)C2=O)c1	-14.3
CCOCCCN(C)C1CCN(C(=O)c2oc3ccccc3c2NC(=O)c2ccc([N+](=O)[O-])cc2)CC1	-75.9
CCN(CC)P(=O)(Nc1ccc([N+](=O)[O-])cc1)c1c(C)nn(CCC#N)c1NC(=O)c1ccc(Cl)cc1 (stereo not drawn)	-56.9
Cc1ccc(N2C(=O)Nc3ccc(Br)cc3C2(O)C(=O)NCCN(C)C)cc1C (stereo not drawn)	21.4
O=S(=O)(Nc1ccccn1)c1ccc(-n2cccn2)cc1	21.3
COC(=O)c1ccc(C(=O)N2CCCC(N3CCN(c4ccccc4)CC3)C2)nc1 (stereo not drawn)	-22.4
COc1ccc(Cl)cc1NC(=O)CN1CCN(C(=O)N2CCOCC2)CC1	-38.8
CCCN1CCN(CCCNC(=O)c2cc3c(s2)-c2c(C)cccc2OC3)CC1	-85.2
CCOc1cc(CN2CCN(c3cccc(C(F)(F)F)c3)CC2)ccc1O	-73
COCc1cc(=O)n2[nH]cc(-c3ccccc3)c2n1	9.45
O=C(Nc1ccccc1OC(F)F)c1oc2ccccc2c1COc1ccccc1	0.283

SMILES	hERG current change (%, negative = inhibition) at 10uM [%]
O=C(c1ccco1)N1CCN(c2ncnc3scc(-c4ccccc4)c23)CC1	-64.5
CCC(C)NCCCCOc1ccc(Cl)cc1C.O=C(O)C(=O)O (stereo not drawn)	-58.6
c1coc(CNc2ncnc3sc4c(c23)CCCCC4)c1	-39.4
CCC1=Nc2cc(C(=O)NCCN3CCCC3)ccc2Sc2ccc(C)cc21	-29
COc1ccc(NC(=O)c2cn(CCC#N)nc2-c2ccccc2)cc1	-7.59
Cc1ccccc1CSCCNC(=O)CSCc1ccc([N+](=O)[O-])cc1	-51.3
Cl.O=C(CN1CCN(C2CCCCC2)CC1)Nc1ccc(Br)cc1	-70
Cc1ccc(NC(=O)CSc2ccc3nnc(-c4cccnc4)n3n2)cc1	-53.1
Cc1cc(COC(=O)C2N3C(=O)[C@@H](NC(=O)COc4ccccc4)[C@H]3SC2(C)C)on1 (stereo partly drawn)	-56.2
O=[N+]([O-])c1ccc(N2CCN(c3ccc(O)cc3)CC2)cn1	-52.8
Cc1csc(NC(=O)c2ccccc2[N+](=O)[O-])n1	2.69
CCCn1c(C)cs/c1=N\C(=S)Nc1ccccc1	12.8
O=C(Oc1cccc(-n2cnnn2)c1)c1ccco1	6.57
Cc1cccc(CC2SC(N)=NC2=O)c1.Cl (stereo not drawn)	19.9
OCC1CCCN(c2ncnc3scc(-c4ccccc4)c23)C1 (stereo not drawn)	3.73
CC(OC(=O)c1nsc(Cl)c1Cl)C(=O)NCCc1ccccc1 (stereo not drawn)	-65.4
Cc1ccc(C)c(S(=O)(=O)Nc2ccc(C(N)=O)cc2)c1	14.9
COC(=O)c1ccc([C@@H]2C[C@H]3CN(Cc4cccnc4)C(=O)[C@]34CCCN24)cc1	-1.19
CC(C)(C)CN1CCN(Cc2c[nH]c3ccccc23)CC1CCO (stereo not drawn)	15.5
Cn1c(N)c(C(=O)COC(=O)COc2ccccc2C#N)c(=O)n(C)c1=O	-23.2
CCc1ccc(C(=O)NNC(=O)CCc2nc3ccccc3c(=O)[nH]2)cc1	-7.54

SMILES	hERG current change (%, negative = inhibition) at 10uM [%]
Cc1cc(-c2ccccc2)n(-c2cc(N/N=C/c3ccccc3O)ncn2)n1	-10.5
CCOC(=O)C1C(=O)NC(C)C1c1ccccc1 (stereo not drawn)	-4.44
O=C(Nc1ccnn1C1CCN(Cc2cccc(O)c2)CC1)C1CCCC1	-36.5
CCOC(=O)C1CCCN(c2c(NCCN3CCCCC3C)c(=O)c2=O)C1 (stereo not drawn)	5.47
O=C(CCNc1cc(Cl)cc(Cl)c1)c1ccco1	-4.77
NC(=O)C1CCN(Cc2ccc(OCc3ccccc3)cc2)CC1.O=C(O)C(=O)O	-29.5
Cc1ccc(C)c(CSc2ccc3nnc(-c4ccccn4)n3n2)c1	-76.5
COc1ccc(C)cc1NC(=O)c1sc2ncn(CC(=O)N3CCCCC3)c(=O)c2c1C	9.03
O=C(Nc1cc(C(F)(F)F)ccc1-n1cnc2ccccc21)c1ccccc1	-32
CCN(CCn1cccn1)C(=O)CCc1nnc(CCCc2ccccc2)o1	-37
COc1ccc(/C=C/c2cc(C(F)(F)F)[nH]c(=O)n2)cc1OC	-6.91
CC(=O)N1CCC2(CC1)C(C#N)=C(N)OC1=C2C(=O)CC(C)(C)C1	8.09
CCN1CCN(c2nc3c(C)cccn3c(=O)c2/C=C(\C#N)S(=O)(=O)c2ccc(Cl)cc2)CC1	-44.9
CCN(CC)CCn1c(=S)[nH]c2ncccc2c1=O	-20.5
c1ccc(NCc2cccnc2)cc1	12.1
O=C(OC1CCCCC1=O)c1ccc(S(=O)(=O)Nc2ccccc2)cc1 (stereo not drawn)	0.644
COc1cccc(CC2(CO)CCCN(S(=O)(=O)N(C)C)C2)c1 (stereo not drawn)	42.4
CCOc1ncccc1C(=O)Nc1ccc(F)c(Cl)c1	24.1
